We go through 94 compounds from ChEMBL document CHEMBL3988442, “University of Dundee, Small-Polar-MMV Screening Library” (2021).

The structures appear in SMILES notation. Screen size: about 48,000 compounds; about 13,000 (27%) showed an effect of 50% or more. The list shows a part of the results.

For this assay, the system named is Wolbachia pipientis. Description: Anti-Wolbachia Cell-Based Screen. Format: functional. Also noted: scale not given: in the data most compounds retested in dose-response had high values. The conditions noted are these: 5 µM.
As to `COC(=O)CN(Cc1ccccc1C)C(=O)CCCNC(=O)C1CC1`, the “Percent Effect” value is listed as -13.3%.
Turning to `Cc1ccc(N2C[C@H]3CCC[C@@H](CN(C)C)[C@H]3C2)nn1.O=C(O)C(F)(F)F`, the “Percent Effect” value is -2.322%.
In the case of `O=S(=O)(NC(CO)Cc1c[nH]c2ccccc12)c1cncc(F)c1` (centres undefined) it was 0.282%; in that of `COc1ccnc(CN2CCCC(CCc3ccccc3)C2)c1OC` (centres undefined), -14.6%.
In the case of `CN(C)C[C@@H]1C[C@@H]2CN(C(=O)Cc3cccs3)CC[C@@H]2N1C`, the “Percent Effect” value came to 87.94%.
Next, `COC(=O)N1CCCC(C(=O)N(C)C)C1` (centres undefined): 5.213%; `CCOCC(=O)N1CC[C@H]2OCC[C@@H](c3nnc(C)o3)[C@H]2C1`: 13.01%; `CCn1nc2c(cc1=O)CN(Cc1nc(-c3ccccn3)no1)CC2`: -6.264%.
In the case of `CC(=O)N1CCC(c2nccnc2-c2ccc(F)c(F)c2)CC1` it was 101.1%; in that of `CS(=O)(=O)NC1CC2(CCN(CC3CC3)CC2)Oc2ccccc21.O=C(O)C(F)(F)F` (centres undefined), 88.61%.
Next, `CC(C)CN1CCc2c(CN(C)Cc3ccco3)cncc2C1.Cl.Cl.Cl`: 112.5%; `CCOC(C)c1nc(COc2nc(C)no2)cs1` (centres undefined): -4.126%.
Take `O=C(C1CCOC1)N1CCc2ncnc(-c3cccnc3)c2CC1` (centres undefined): the “Percent Effect” value is listed as 8.249%.
In the case of `CC(NCc1ccc(Cl)o1)c1nnc2n1CCCC2` (centres undefined), the “Percent Effect” value is recorded as -1.685%.
For the compound `Cc1nc(NC(=O)C(C)N2CCN(c3ccccc3F)CC2)sc1C` (centres undefined), the “Percent Effect” value is 2.631%.
Next, `CC(NCc1cccnc1)c1ccc(OCC(=O)NC2CC2)cc1` (centres undefined): -5.583%; `COc1ccc(CN2C[C@H](O)C[C@H]2c2nc(-c3ccccc3)no2)cc1`: 10.67%; `CC1c2ncc(CNC(=O)C3CC3)n2CCN1Cc1ccccn1.O=C(O)C(F)(F)F.O=C(O)C(F)(F)F` (centres undefined): 93.52%.
On to `Cc1ccc2cccc(S(=O)(=O)N(C)C3CCCN(C)C3)c2n1` (centres undefined), for which the “Percent Effect” value turned out to be 110%.
Next, `O=C(c1cccc(F)c1F)N1CCn2c(nnc2C(F)(F)F)C1`: -8.426%.
In the case of `Cc1cc(C)c(C#N)c(NCCn2cnnc2C(C)C)n1` it was 112.6%; in that of `Cc1ccc(S(=O)(=O)NC(=O)C2(c3ccccc3)CCC2)c(C)c1`, 104.1%; in that of `O=C(CCN1CCC(c2cc3ccccc3[nH]2)CC1)N1CCOCC1`, -13.23%.
Consider `Cc1noc2ncc(C(=O)N3CCCC3c3cnn(C)c3)cc12` (centres undefined), for which the “Percent Effect” value is reported as 9.393%.
In the case of `CCCC(C)CN1CCC(n2cc(CCCO)nn2)CC1` (centres undefined) it was -3.716%; in that of `CC(=O)N1CCC(NC(C)c2cnn(-c3ccc(F)cc3F)c2C)CC1` (centres undefined), -2.797%.
In the case of `O=C(NCCSC1CCCC1)c1ccc(F)cc1F` it was 11.89%; in that of `Cn1cc(C2CC(=O)NC23CCN(Cc2ccncc2)CC3)cn1.O=C(O)C(F)(F)F.O=C(O)C(F)(F)F` (centres undefined), 100.3%.
Next, `CN(C)C[C@@H]1CN(C(=O)c2cc(S(N)(=O)=O)ccc2F)C[C@@H]1CO`: 8.109%; `O=C(O)C(F)(F)F.O=C([C@@H]1COC[C@H]2CN(c3ccncn3)C[C@H]21)N1CCCCO1`: -6.047%; `CCC[C@@H]1CN(Cc2ccc(C(F)(F)F)nc2)C[C@H]1C(=O)O`: 8.814%.
With `Cl.Cl.c1ccc(-c2cnc3n2CCNC32CCNCC2)cc1`, the “Percent Effect” value worked out at -2.159%.
Consider `Cc1cnn(C2CN(CC(=O)NCC3(c4ccccc4)CCC3)C2)c1`, for which the “Percent Effect” value was -4.16%.
On to `CCOCC1CN(CCN2CCCCC2)Cc2cnn(C)c21.O=C(O)C(F)(F)F.O=C(O)C(F)(F)F.O=C(O)C(F)(F)F` (centres undefined), for which the “Percent Effect” value worked out at 3.922%.
Regarding `Nc1cc2c(nn1)CCN(C(=O)c1cccc3c1OCO3)C2`, the “Percent Effect” value was 99.08%.
In the case of `CO[C@@H]1CCN(C(=O)Cc2cccc(F)c2)[C@H]1Cc1cccnc1.O=C(O)C(F)(F)F` it was 114.6%; in that of `COc1cccc2[nH]cc(CCNC(=O)N3CCOCC3C3CC3)c12` (centres undefined), -14.93%.
In the case of `CC(C)Cc1nc(CN(C)CCOc2ccc(F)cc2)no1` it was 5.016%; in that of `CC(O)C(=O)N1CCN(c2ccccc2Cl)C(=O)C1` (centres undefined), -6.675%; in that of `CCN1CC(C(=O)N2CCc3cc(C(=O)N(C)C)n(C)c3C2)CCC1=O` (centres undefined), 22.54%.
Regarding `Cc1ccc(N2N=C(C(=O)N(C)Cc3ccco3)NCC2=O)cc1`, the “Percent Effect” value came out at 2.373%.
Next, `N#Cc1cccnc1OC1CCN(C(=O)c2cc(C3CC3)on2)CC1`: -1.829%.
In the case of `CC(C)CN1C(=O)c2ccc(C(=O)NCCc3c[nH]cn3)cc2C1=O` it was 4.031%; in that of `CC(C)(O)CCc1cccc(C(=O)N[C@H](C(N)=O)c2ccccc2)c1`, -7.223%; in that of `CC(C)(C)CCN1CCCC(Cn2cc(CCO)nn2)C1` (centres undefined), -5.43%.
Turning to `CC(=O)Nc1cccc2c1ccn2CC(=O)Nc1ncc[nH]1`, the “Percent Effect” value stood at 101.7%.
For the compound `CCC(C)(C)NC(=O)CSCc1ccc(S(=O)(=O)N(C)C)o1`, the “Percent Effect” value is recorded as 5.588%.
In the case of `CC(N)C(=O)N1CCC(Oc2cccc(C(F)(F)F)c2)CC1` (centres undefined), the “Percent Effect” value worked out at -15.39%.
On to `CCCn1nc(C(=O)NCCc2nnc3n2CCC3)ccc1=O`, for which the “Percent Effect” value is reported as 5.324%.
On to `CCc1cnc2c(c1Nc1cccc(OC)c1)c(=O)n(C)c(=O)n2C`, for which the “Percent Effect” value was 98.75%.
With `NC(=O)N1CCCC(C(=O)NCCOc2ccc3c(c2)OCO3)C1` (centres undefined), the “Percent Effect” value is 6.711%.
In the case of `CC1CN(c2cc(CNCc3cccc4c3OCCO4)ccn2)CCO1` (centres undefined) it was -31.92%; in that of `Cc1cc(NC(=O)CNCc2csc(-c3cnccn3)n2)ccc1Cl`, -4.536%.
Next, `CCN(CC)[C@@H]1CN(S(=O)(=O)c2cn(C)cn2)[C@@H]2CCCO[C@H]12`: -3.081%; `Cc1noc(-c2ccc(N3CCCC(C(=O)c4nccn4C)C3)nc2)n1` (centres undefined): 20.25%; `O=C(O)C(F)(F)F.O=c1ccc2c([nH]1)CCC(NCc1ccc(F)cc1)C2` (centres undefined): 112.4%.
Regarding `Cn1cc(-c2cnc(-c3ccnn3C)nc2)cc1C(=O)N1CCCC1`, the “Percent Effect” value came out at 85.82%.
Next, `CCOc1ccc(NC(=O)NCC(C)(O)c2cccs2)cc1` (centres undefined): 123.8%.
In the case of `COCCNc1nc2c(c(NCCc3cccs3)n1)CCNCC2`, the “Percent Effect” value was 23.06%.
Next, `Cc1cnn(CC2CCN(CC(O)c3ccccc3)CC2)c1` (centres undefined): 3.63%.
In the case of `Cc1ccc(C(=O)NCC(O)c2ccc(F)c(F)c2)c(=O)[nH]1` (centres undefined) it was -52.3%; in that of `O=C(O)c1cccc(C2CCCN(S(=O)(=O)N3CCOCC3)C2)c1` (centres undefined), 13.32%; in that of `CCOCCn1nc(C)cc1C(=O)N1CCC2(CC1)[C@H](O)C[C@@H]2OCC`, -36.55%.
Turning to `CN(C)C(=O)CO[C@H]1CO[C@@]2(CCN(Cc3ccsc3)C2)C1.O=C(O)C(F)(F)F`, the “Percent Effect” value was -11.41%.
In the case of `COCC(=O)N1CCCN(C(=O)C2Cc3ccccc3CN2C)CC1` (centres undefined) it was -0.0278%; in that of `CNC(=O)[C@@H]1CN(C(=O)COC)C[C@H]1c1ccnc(N2CCCC2)n1`, 103.6%; in that of `Cc1cc(CN(C)Cc2ccccc2N2CCCCC2)n[nH]1`, 185.5%.
Next, `CCc1nccn1C1CCCN(C(=O)c2ccc3c(c2)nnn3C)C1` (centres undefined): 93.39%; `Cn1cc(CN2CC[C@H]3OCC[C@@H](C(=O)N4CCCCO4)[C@@H]3C2)cn1`: 16.39%.
For `CCCC(=O)Nc1ccc2c(c1)C1(CCOCC1)CN2CCOC.O=C(O)C(F)(F)F`, the “Percent Effect” value worked out at 114.8%.
Turning to `COCCN1CCCC2(CCN(Cc3noc(C4CCCC4)n3)C2)C1=O` (centres undefined), the “Percent Effect” value is on record as 5.891%.
In the case of `CC(C)NC(=O)[C@H]1C[C@@H]2[C@@H](C1)OCCN2Cc1ccco1.O=C(O)C(F)(F)F`, the “Percent Effect” value stood at 1.513%.
Next, `CC(C)S(=O)(=O)C(C)C(=O)NCc1ccccc1OCc1ccccc1` (centres undefined): 96.24%; `c1cnc(NCc2noc3c2CN(C2CCOCC2)CC3)nc1`: -17.2%; `O=S1(=O)N=C(SCc2ccc(Cl)cc2)Nc2ccc(F)cc21`: 26.5%.
For the compound `CCC(C#N)NC(=O)CCNC(=O)C(C)(C)C` (centres undefined), the “Percent Effect” value was -9.888%.
Take `Cc1cnn(CC2CCCN2C(=O)c2ccc(F)cc2Cl)c1` (centres undefined): the “Percent Effect” value is recorded as 118%.
For `O=C(CCc1nccs1)N1CCCC(n2cccn2)C1` (centres undefined), the “Percent Effect” value amounted to 73.36%.
For the compound `CC(=O)N1C[C@@H]2CC[C@H](C1)N(Cc1ccc(Cn3cccn3)cc1)C2`, the “Percent Effect” value is 6.393%.
With `CCc1nsc(NC2CCOC3(CCCC3)C2)n1` (centres undefined), the “Percent Effect” value was -3.423%.
In the case of `CCc1noc(CNc2ccc(C(=O)N3CCCC3)cc2C)n1` it was 101.8%; in that of `Cc1cnn(CC2CCCCN2C(=O)c2cccc(C(N)=O)c2)c1` (centres undefined), 110.6%.
On to `CC(C)(C(=O)NCCS(N)(=O)=O)c1cccc(Br)c1`, for which the “Percent Effect” value is given as -14.63%.
Regarding `CCC(=O)N1CCC(NC2CCSCC2)C1` (centres undefined), the “Percent Effect” value was -15.97%.
As to `Cn1cc(Br)cc(NC(=O)CC(C)(C)C)c1=O`, the “Percent Effect” value is 3.241%.
For the compound `CCC(C)N(C)CCNC(=O)NCc1cccc(-n2cncn2)c1` (centres undefined), the “Percent Effect” value is 23.44%.
In the case of `Cc1nn(C)cc1S(=O)(=O)N(C)[C@@H]1CCC[C@@H](n2ccnc2)[C@@H]1O`, the “Percent Effect” value is listed as 94.74%.
Consider `COC(=O)c1sccc1S(=O)(=O)NCCc1ccoc1`, for which the “Percent Effect” value is on record as -8.727%.
Next, `Cc1cc(C)c2c(N3CCC(C(=O)N4CCCC4)CC3)ncnc2n1`: 96.05%; `CCN(CC(=O)NCc1nc(C2CC2)no1)Cc1ccc(Cl)cc1`: 3.966%; `CC(C)CNC(=O)c1cc(C2CC2)nc2c1c(C1CCCN1)nn2C` (centres undefined): 129.8%.
In the case of `O=C(c1ccc(C(F)(F)F)cc1)N1C[C@@H](CN2CCCCC2)[C@@H](CO)C1` it was -17.56%; in that of `Cc1cc(C)nc(NC2CCOC3(CCCC3)C2)n1` (centres undefined), -13.03%; in that of `CC(C)c1nc2c(n1C)CCN(CCc1ccccn1)C2`, 5.197%.
